Results filed as inconclusive are left out. The source made the active and inactive calls. Calls follow the shape of the dose curve; as a rule, active = well fitted curve in the direction sought with a large enough effect; inconclusive = small, poorly fitted or top-dose-only effect, or another doubt; inactive = no such curve, though single readings can be large; an effect the other way counts as inactive or inconclusive.
How the values were obtained:
[1] = qHTS for differential inhibitors of proliferation of Plasmodium falciparum line 7G8 (AID 1815);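 also: potency is read from the fitted curve at half-maximal effect; parasite growth measured after three days of incubation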
[2] = qHTS for differential inhibitors of proliferation of Plasmodium falciparum line GB4 (AID 1816); conditions: Potency: Plasmodium falciparum GB4 proliferation inhibition;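 also: potency is read from the fitted curve at half-maximal effect; parasite growth measured after 72 h incubation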
[3] = qHTS for differential inhibitors of proliferation of Plasmodium falciparum line 3D7 (AID 1876); also: potency is read from the fitted curve at half-maximal effect
[4] = qHTS for differential inhibitors of proliferation of Plasmodium falciparum line D10 (AID 1877);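 also: potency is read from the fitted curve at half-maximal effect; parasites grown with compound for 72 h before DNA staining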
[5] = qHTS for differential inhibitors of proliferation of Plasmodium falciparum line W2 (AID 1883); conditions: Potency: Plasmodium falciparum W2 proliferation inhibition;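 also: potency is read from the fitted curve at half-maximal effect; parasites grown with compound for 72 h before lysis and staining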
[6] = qHTS for differential inhibitors of proliferation of Plasmodium falciparum line HB3 (AID 1886); conditions: Potency: Plasmodium falciparum HB3 proliferation inhibition;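 also: potency is read from the fitted curve at half-maximal effect; parasites grown with compound for 72 h before SYBR Green readout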
[7] = target: Ferritin light chain (Equus caballus) (UniProt P02791); assay: qHTS Validation Assay for Identification of Novel General Anesthetics (AID 2323); also: series mostly up to about 77 µM
Outline: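 Apoferritin from horse spleen (10 uM) was mixed with 1-aminoanthracene at 50% saturation in PBS, then compounds were added. After 10 min at room temperature, fluorescence was read (ex 380 nm, em 535 nm) and normalized to free-probe and complex controls.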

[8] = target: ATP-dependent DNA helicase Q1 (Homo sapiens) (UniProt P46063); assay: qHTS Validation Assay for Inhibitors of RecQ-Like Dna Helicase 1 (RECQ1) (AID 2353)
Outline: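 50 nM RECQ1T1 preincubated 15 min with compound in Tris pH 8.0 buffer with MgCl2, DTT, Tween-20 and 2.5 ug/ml poly(dI-dC); started with 200 nM TAMRA/BHQ-2 forked duplex and 2 mM ATP. Unwinding read as fluorescence (525/598 nm), two reads 2 h apart.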

[9] = target: RecQ-like DNA helicase BLM (Homo sapiens) (UniProt P54132); assay: qHTS Validation Assay for Inhibitors of Bloom's syndrome helicase (BLM) (AID 2364)
Outline: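 BLM 50 nM in 25 mM Tris-HCl pH 8.0, 5 mM NaCl, 2 mM MgCl2, 1 mM DTT, 0.01% Tween-20, 2.5 ug/ml poly(dI-dC); 15 min cpd preinc, RT. Start: 200 nM forked DNA + 2 mM ATP (final). TAMRA read, 2 reads 2 h apart.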

[10] = Validation screen for small molecules that induce DNA re-replication in MCF 10A normal breast cells (AID 463097); also: nearly all actives have a fitted effect of over 60% in size
Outline: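 DNA re-replication was detected as a rise in nuclei with elevated Hoechst fluorescence after a 48 hr compound exposure of MCF 10A cells at 37 C.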

[11] = Quantitative high throughput screen for delayed death inhibitors of the malarial parasite plastid, 96 hour incubation (AID 488745); also: potency is read from the fitted curve at half-maximal effect; nearly all actives have a fitted effect of over 70% in size
Outline: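 P. falciparum carrying an integrated firefly luciferase reporter, grown in erythrocytes (2% hematocrit, 0.1% parasitemia final) in RPMI 1640/0.5% Albumax, was exposed to compound for 96 h (two generations) at 37 C, 5% CO2. Luminescence decrease indicated growth inhibition.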

[12] = Quantitative high throughput screen for delayed death inhibitors of the malarial parasite plastid, 48 hour incubation (AID 488752); also: potency is read from the fitted curve at half-maximal effect; nearly all actives have a fitted effect of over 65% in size
Outline: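 Erythrocytes infected with P. falciparum carrying an integrated firefly luciferase reporter (2% hematocrit, 0.1% parasitemia final) were exposed to compounds in RPMI 1640/0.5% Albumax for 48 h at 37 C, 5% CO2. Growth inhibition was scored as reduced luminescence.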

[13] = target: M-phase phosphoprotein 8 (Homo sapiens) (UniProt Q99549); assay: qHTS Validation Assay for Inhibitors for MPP8 Chromodomain Interactions with Methylated Histone Tails (AID 488949);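 also: AlphaScreen signal from MPP8 chromodomain bound to biotinylated H3K9me3 peptide; top concentration of the series differs between compounds; nearly all actives have a fitted effect of over 55% in size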
Outline: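 Disruption of the preformed MPP8–trimethyl-H3K9 peptide complex (both 50 nM, 30 min, RT) is measured after 30 min compound exposure, using AlphaScreen proximity beads; aurintricarboxylic acid titration serves as plate control.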

[14] = target: Transient receptor potential cation channel subfamily V member 1 (Homo sapiens) (UniProt Q8NER1); assay: HTS Assay for Compounds that Act as Enhancers of the Vanilloid Receptor 1 (AID 488979)
Outline: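 TRPV1-expressing cells loaded with Fluo-8 calcium dye; compounds added and calcium influx read kinetically for 3 min (agonist phase), then capsaicin at EC20 added and read 2 min more for enhancement. Fluorescence ex 480/em 520 nm.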

[15] = target: Galactokinase (Homo sapiens) (UniProt P51570); assay: qHTS Validation Assay for Inhibitors of Human Galactokinase (GALK) (AID 493189)
Outline: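 Compounds were pin-transferred into ATP buffer, then GALK-galactose mix was added (final 5 nM enzyme, 100 uM galactose, 35 uM ATP). After 1 h at room temperature, remaining ATP was measured luminescently.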

[16] = Validation screen for small molecules that induce DNA re-replication in SW480 colon adenocarcinoma cells (AID 504364)
Outline: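 SW480 cells seeded at 250 per well were exposed to compound or DMSO for 48 hr at 37 C, 5% CO2, then stained with Hoechst for 40 min. DNA content per nucleus was imaged (405 nm ex, 500-530 nm em).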

[17] = target: DNA dC->dU-editing enzyme APOBEC-3G (Homo sapiens) (UniProt Q9HC16); assay: qHTS for inhibitors of Vif-A3G interactions: Validation (AID 588379)
Outline: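 HeLa cells stably expressing Vif and A3G-eYFP, 700 cells/well, incubated overnight at 37 deg C, then exposed to compound overnight at 37 deg C. Inhibition of Vif-mediated degradation read as increased yellow fluorescence (Ex 488/Em 500-530) by laser-scanning cytometry.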

[18] = tested on: Zika virus NS2B-NS3 protease; assay: Primary screen GU AMC qHTS for Zika virus inhibitors (AID 1347154); also: nearly all actives have a fitted effect of over 70% in size
Outline: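 Unlinked Zika NS2B hydrophilic domain/NS3 protease domain noncovalent complex (25 nM final) in 10 mM Tris-HCl pH 8.0, 0.01% Tween 20, with AMC peptide substrate. Fluorescence (ex 340, em 450 nm) change over 15 min, room temperature; percent inhibition fitted to 4-parameter Hill equation.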

[19] = Primary qHTS for small molecule stabilizers of the endoplasmic reticulum resident proteome: Secreted ER Calcium Modulated Protein (SERCaMP) assay (AID 1508630)
Outline: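 GLuc-SERCaMP-expressing SH-SY5Y cells, pretreated 16 h with compound, are challenged with thapsigargin to empty ER calcium stores; after 4 h, coelenterazine is added directly to the medium and luminescence is imaged.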

Measured: Potency

DNA dC->dU-editing enzyme APOBEC-3G (Homo sapiens), sequence (Q9HC16 whole entry, looked up): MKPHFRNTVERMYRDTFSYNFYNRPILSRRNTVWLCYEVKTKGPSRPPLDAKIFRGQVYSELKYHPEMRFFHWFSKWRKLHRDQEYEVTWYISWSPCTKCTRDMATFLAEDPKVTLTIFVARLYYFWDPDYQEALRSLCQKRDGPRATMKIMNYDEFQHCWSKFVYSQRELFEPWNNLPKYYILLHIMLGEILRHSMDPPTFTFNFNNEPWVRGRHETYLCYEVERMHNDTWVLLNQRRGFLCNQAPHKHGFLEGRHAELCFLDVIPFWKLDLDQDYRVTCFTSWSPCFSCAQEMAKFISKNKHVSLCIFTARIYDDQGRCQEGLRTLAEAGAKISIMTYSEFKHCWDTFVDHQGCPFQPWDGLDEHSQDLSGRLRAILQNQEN
ATP-dependent DNA helicase Q1 (Homo sapiens), sequence (P46063 whole entry, looked up): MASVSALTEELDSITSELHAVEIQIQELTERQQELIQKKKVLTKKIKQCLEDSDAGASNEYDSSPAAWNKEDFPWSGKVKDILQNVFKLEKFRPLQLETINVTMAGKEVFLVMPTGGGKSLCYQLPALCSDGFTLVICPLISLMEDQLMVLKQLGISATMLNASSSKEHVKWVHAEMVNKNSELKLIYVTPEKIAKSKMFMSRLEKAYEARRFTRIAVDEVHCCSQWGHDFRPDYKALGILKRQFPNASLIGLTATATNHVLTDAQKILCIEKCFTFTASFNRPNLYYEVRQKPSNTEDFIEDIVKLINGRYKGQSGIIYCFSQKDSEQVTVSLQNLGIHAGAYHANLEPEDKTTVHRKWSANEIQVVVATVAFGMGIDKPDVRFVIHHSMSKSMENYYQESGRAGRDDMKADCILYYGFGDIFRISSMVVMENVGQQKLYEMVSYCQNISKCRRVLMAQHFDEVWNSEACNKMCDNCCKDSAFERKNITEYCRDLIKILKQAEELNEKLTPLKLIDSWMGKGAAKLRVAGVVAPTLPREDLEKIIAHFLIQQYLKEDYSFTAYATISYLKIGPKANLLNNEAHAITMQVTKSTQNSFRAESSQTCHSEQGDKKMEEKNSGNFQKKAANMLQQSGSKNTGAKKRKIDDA
Ferritin light chain (Equus caballus), sequence (P02791 2-175 limits assumed): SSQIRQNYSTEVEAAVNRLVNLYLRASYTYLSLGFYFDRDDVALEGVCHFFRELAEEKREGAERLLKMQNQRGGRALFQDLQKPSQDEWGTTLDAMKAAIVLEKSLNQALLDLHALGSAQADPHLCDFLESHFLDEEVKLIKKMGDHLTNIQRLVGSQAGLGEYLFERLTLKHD
Galactokinase (Homo sapiens), sequence (P51570 whole entry, looked up): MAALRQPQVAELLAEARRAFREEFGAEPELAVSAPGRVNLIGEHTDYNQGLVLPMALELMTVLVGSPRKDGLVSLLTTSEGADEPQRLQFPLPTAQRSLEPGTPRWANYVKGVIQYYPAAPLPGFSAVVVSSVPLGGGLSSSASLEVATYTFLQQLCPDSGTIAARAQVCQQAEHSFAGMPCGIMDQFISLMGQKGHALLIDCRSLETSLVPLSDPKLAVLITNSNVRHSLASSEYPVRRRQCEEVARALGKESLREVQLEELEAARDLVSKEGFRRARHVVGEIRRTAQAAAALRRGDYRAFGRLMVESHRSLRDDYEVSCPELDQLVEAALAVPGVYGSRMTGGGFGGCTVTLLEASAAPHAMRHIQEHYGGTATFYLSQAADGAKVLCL
M-phase phosphoprotein 8 (Homo sapiens), sequence (Q99549 whole entry, looked up): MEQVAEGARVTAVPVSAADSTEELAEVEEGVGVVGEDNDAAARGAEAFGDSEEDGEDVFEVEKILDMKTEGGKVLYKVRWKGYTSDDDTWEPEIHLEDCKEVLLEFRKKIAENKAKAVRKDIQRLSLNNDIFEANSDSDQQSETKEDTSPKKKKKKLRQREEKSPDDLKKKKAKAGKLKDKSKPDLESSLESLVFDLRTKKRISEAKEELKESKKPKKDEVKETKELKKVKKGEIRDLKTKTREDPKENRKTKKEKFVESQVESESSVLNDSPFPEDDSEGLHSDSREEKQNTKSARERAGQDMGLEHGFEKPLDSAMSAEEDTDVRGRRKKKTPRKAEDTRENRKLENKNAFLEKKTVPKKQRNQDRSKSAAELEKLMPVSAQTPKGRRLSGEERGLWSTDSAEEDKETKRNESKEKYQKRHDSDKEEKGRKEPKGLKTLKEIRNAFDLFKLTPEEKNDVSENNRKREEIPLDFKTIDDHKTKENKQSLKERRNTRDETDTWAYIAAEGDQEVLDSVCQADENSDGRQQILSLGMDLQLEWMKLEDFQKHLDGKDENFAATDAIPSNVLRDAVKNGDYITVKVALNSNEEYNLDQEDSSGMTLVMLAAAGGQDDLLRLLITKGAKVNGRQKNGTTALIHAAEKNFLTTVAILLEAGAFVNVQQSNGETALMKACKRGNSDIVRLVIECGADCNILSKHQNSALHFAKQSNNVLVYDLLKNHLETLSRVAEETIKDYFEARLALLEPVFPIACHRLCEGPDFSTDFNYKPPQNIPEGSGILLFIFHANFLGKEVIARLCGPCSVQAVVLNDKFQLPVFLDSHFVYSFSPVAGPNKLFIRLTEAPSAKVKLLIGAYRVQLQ
Transient receptor potential cation channel subfamily V member 1 (Homo sapiens), sequence (Q8NER1 whole entry, looked up): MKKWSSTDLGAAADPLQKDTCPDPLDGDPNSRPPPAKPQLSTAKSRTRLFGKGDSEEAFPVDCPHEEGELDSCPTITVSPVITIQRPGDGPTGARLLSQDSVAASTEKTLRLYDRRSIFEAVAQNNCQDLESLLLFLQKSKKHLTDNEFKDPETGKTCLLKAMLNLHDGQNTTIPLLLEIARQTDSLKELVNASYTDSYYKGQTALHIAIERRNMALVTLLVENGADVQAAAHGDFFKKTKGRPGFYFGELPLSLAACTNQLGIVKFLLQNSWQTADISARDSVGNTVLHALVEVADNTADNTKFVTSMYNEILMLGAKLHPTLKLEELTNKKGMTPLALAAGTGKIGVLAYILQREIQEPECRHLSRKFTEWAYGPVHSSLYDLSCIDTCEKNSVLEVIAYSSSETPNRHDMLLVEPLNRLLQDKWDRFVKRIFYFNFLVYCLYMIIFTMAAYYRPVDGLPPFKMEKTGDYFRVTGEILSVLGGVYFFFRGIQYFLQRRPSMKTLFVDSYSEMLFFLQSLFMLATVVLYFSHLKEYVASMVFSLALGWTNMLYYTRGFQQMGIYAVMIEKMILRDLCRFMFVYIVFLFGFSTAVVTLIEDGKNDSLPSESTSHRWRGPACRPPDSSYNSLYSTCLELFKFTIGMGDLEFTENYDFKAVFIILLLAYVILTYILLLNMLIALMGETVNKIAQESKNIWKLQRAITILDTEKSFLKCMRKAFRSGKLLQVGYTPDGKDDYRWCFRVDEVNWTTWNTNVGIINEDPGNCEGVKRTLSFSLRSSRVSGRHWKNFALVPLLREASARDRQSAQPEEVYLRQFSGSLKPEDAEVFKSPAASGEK
RecQ-like DNA helicase BLM (Homo sapiens), sequence (P54132 whole entry, looked up): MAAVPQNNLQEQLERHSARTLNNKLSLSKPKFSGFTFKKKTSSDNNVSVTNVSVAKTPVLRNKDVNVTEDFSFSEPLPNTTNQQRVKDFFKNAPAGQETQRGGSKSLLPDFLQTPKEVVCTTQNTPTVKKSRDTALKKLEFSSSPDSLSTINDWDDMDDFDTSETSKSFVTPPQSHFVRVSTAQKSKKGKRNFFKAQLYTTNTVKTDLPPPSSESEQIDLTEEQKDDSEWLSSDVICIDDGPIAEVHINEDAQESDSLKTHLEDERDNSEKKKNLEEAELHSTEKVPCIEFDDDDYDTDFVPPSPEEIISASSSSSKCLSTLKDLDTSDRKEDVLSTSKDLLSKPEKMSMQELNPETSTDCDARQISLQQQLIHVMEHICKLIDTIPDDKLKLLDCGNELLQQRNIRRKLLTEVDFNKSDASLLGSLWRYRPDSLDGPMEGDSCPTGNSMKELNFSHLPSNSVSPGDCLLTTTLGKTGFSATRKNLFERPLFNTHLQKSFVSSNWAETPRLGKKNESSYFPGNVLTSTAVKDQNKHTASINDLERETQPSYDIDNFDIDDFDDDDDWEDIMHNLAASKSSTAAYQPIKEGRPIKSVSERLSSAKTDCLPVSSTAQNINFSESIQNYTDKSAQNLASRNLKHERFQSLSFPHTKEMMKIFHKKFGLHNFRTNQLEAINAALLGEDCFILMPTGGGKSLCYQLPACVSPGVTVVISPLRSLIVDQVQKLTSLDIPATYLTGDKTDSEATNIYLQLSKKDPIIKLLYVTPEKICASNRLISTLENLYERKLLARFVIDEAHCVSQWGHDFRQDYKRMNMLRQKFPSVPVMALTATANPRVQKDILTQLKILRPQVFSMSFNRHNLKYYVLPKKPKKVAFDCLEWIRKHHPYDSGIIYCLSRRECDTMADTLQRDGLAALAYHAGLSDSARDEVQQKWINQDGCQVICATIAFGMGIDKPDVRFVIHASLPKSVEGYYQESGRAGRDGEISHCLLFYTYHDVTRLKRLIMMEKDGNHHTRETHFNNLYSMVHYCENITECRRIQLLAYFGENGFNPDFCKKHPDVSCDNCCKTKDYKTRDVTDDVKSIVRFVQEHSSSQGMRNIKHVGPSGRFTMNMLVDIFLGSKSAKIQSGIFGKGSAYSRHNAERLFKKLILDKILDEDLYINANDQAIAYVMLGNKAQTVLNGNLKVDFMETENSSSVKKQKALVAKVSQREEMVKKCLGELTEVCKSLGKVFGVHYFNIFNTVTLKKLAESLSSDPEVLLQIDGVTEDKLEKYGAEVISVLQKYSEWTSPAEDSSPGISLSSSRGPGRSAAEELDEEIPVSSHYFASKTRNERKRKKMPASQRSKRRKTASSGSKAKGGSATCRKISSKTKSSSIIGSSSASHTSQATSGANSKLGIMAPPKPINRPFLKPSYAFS

COc1[nH]c2ccc(F)cc2c1C(=O)OCC1CCN(CCNS(C)(=O)=O)CC1
inactive: [7] | [8] | [9] | [10] | [13] | [14] | [15] | [16] | [17] | [18] | [19]
active: [1] 7.94 µM | [2] 6.31 µM | [3] 7.08 µM | [4] 7.08 µM | [5] 10 µM | [6] 5.01 µM | [11] 14.7 µM | [12] 11.7 µM
